Results as given in PubChem BioAssay AID1789 (The Scripps Research Institute Molecular Screening Center, 2009).
About 2,700 (0.93%) of roughly 290,000 compounds were called active. This is one part of a sample in which actives are shown more often than they occur.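 The calls were made as follows: active = inhibition above the screen-wide mean plus 3 SD, computed separately per campaign (cut at about 16% in these data); inactive = the rest.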

These compounds were tested on Heat shock protein HSP 90 (rabbit reticulocyte lysate; luciferase refolding) (assay: HSP90 inhibitors, primary screen, cell lysate, luminescence (AID 1789;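 also: 0% = DMSO wells and 100% = 60 µM geldanamycin wells; inhibitors lower the luminescence because luciferase stays unfolded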)). Settings: 3 h, at 5.6 µM, stronger effect = higher value.

Row | Compound | inhibition
1 | O=c1c2ccccc2nc(/C=C/c2ccco2)n1-c1ccccc1O | 19.4% (active)
2 | O=c1c2ccccc2nc(/C=C/c2ccc(F)cc2)n1-c1ccccc1O | -2.14% (inactive)
3 | O=C(NC(c1ccc(Cl)cc1)P(=O)(Oc1ccccc1)Oc1ccccc1)OCc1ccccc1 (stereo not given) | 1.96% (inactive)
4 | CN(c1ccccc1)c1ccc([N+](=O)[O-])c2nonc12 | 3.91% (inactive)
5 | COc1cccc(-c2nc3ccc(N4CCN(C)CC4)cc3[nH]2)c1 | 60.8% (active)
6 | O=c1c2ccccc2nc(-c2ccco2)n1-c1ccc(Br)cn1 | -1.12% (inactive)
7 | CN1CCN(c2cc(N3CCNCC3)ccc2[N+](=O)[O-])CC1 | -3.02% (inactive)
8 | Cc1nc2ccc(N3CCN(C)CC3)cc2nc1C | 1.77% (inactive)
9 | CC(C)CN1CCN(Cc2ccccc2C(F)(F)F)CC1CCO (stereo not given) | -3.13% (inactive)
10 | CC1=CC(=Cc2sc3ccccc3[n+]2C)C=C(C)O1 | 0.85% (inactive)
